Experimental data published in PubChem BioAssay (Tox21).
Records with an inconclusive call do not appear. Activity calls are given as the source filed them. Calls come from the whole dose curve; as a rule, active = well fitted curve in the direction sought with a large enough effect in the repeat runs; inconclusive = weak or mixed curves; inactive = no such curve, though single readings can be large; an effect the other way counts as inactive or inconclusive.

Key:
[1] = A CellTox Green Cytotoxicity Assay to monitor cytotoxicity in HEK293 cells - 24 hour (AID 1224875); note: nearly all actives have a fitted effect of over 45% in size; note: potency is the fitted concentration of half-maximal effect
In short: (§1)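 Seeding of HEK293 cells together with cytotoxicity dye preceded a 5 h incubation at 37 C/5% CO2. Test compounds in DMSO were then added and fluorescence monitored across 40 h.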

[2] = A CellTox Green Cytotoxicity Assay to monitor cytotoxicity in HepG2 cells - 24 hour (AID 1224878); note: nearly all actives have a fitted effect of over 45% in size; note: potency is the fitted concentration of half-maximal effect
In short: (§2)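 Nonlytic assay: viable cells exclude the dye, so fluorescence scales with cell death. HepG2 at 600 cells/well, compounds added after 5 h, signal read across 40 h.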

[3] = A CellTox Green Cytotoxicity Assay to monitor cytotoxicity in HepG2 cells - 40 hour (AID 1224879); note: nearly all actives have a fitted effect of over 40% in size; note: potency is the fitted concentration of half-maximal effect
In short: as §2

[4] = qHTS RealTime-Glo MT Cell Viability Assay in HEK293 cells - 0 hour (AID 1224880); note: top concentration of the series differs between compounds; nearly all actives have a fitted effect of over 45% in size
In short: (§3)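 Tox21 screen in HEK293 using RealTime-Glo MT chemistry, with cells and reagent co-dispensed. Luminescence proportional to viable cell number was captured at intervals during 40 h compound exposure at 37 C.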

[5] = A CellTox Green Cytotoxicity Assay to monitor cytotoxicity in HEK293 cells - 32 hour (AID 1224881); note: nearly all actives have a fitted effect of over 40% in size; note: potency is the fitted concentration of half-maximal effect
In short: as §1

[6] = A CellTox Green Cytotoxicity Assay to monitor cytotoxicity in HepG2 cells - 0 hour (AID 1224882); note: nearly all actives have a fitted effect of over 35% in size
In short: as §2

[7] = A CellTox Green Cytotoxicity Assay to monitor cytotoxicity in HepG2 cells - 32 hour (AID 1224883); note: nearly all actives have a fitted effect of over 50% in size; note: potency is the fitted concentration of half-maximal effect
In short: as §2

[8] = A CellTox Green Cytotoxicity Assay to monitor cytotoxicity in HEK293 cells - 8 hour (AID 1224884); note: nearly all actives have a fitted effect of over 35% in size; note: potency is the fitted concentration of half-maximal effect
In short: as §1

[9] = qHTS RealTime-Glo MT Cell Viability Assay in HepG2 cells - 16 hour (AID 1224885); note: nearly all actives have a fitted effect of over 50% in size; note: potency is the fitted concentration of half-maximal effect
In short: (§4)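 Cells + NanoLuc/prosubstrate dispensed (600 cells/well) → 5 h at 37 C/5% CO2 → compounds in DMSO transferred → 40 h incubation at 37 C, luminescence read at 0, 8, 16, 24, 32, 40 h.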

[10] = qHTS RealTime-Glo MT Cell Viability Assay in HEK293 cells - 24 hour (AID 1224886); note: nearly all actives have a fitted effect of over 50% in size; note: potency is the fitted concentration of half-maximal effect
In short: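 Tox21 10K qHTS, HEK293, 600 cells/well, RealTime-Glo reagent co-dispensed with cells; 5 h preincubation, compound by pintool, 37 C, luminescence at 0–40 h.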

[11] = A CellTox Green Cytotoxicity Assay to monitor cytotoxicity in HepG2 cells - 8 hour (AID 1224890); note: nearly all actives have a fitted effect of over 45% in size; note: potency is the fitted concentration of half-maximal effect
In short: as §2

[12] = qHTS assay to identify small molecule antagonists of the androgen receptor (AR) signaling pathway using the MDA cell line in the presence of 0.5 nM R1881 - cell viability counter screen (AID 1259242); note: nearly all actives have a fitted effect of over 45% in size; note: potency is the fitted concentration of half-maximal effect
In short: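 R1881 at 0.5 nM final stimulated MDA-kb2 cells during 16 hr compound treatment at 37C. Cytotoxicity read: CellTiter-Fluor fluorescence after 30 min.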

[13] = A CellTox Green Cytotoxicity Assay to monitor cytotoxicity in HEK293 cells - 16 hour (AID 1224888); note: nearly all actives have a fitted effect of over 35% in size; note: potency is the fitted concentration of half-maximal effect
In short: as §1

[14] = qHTS RealTime-Glo MT Cell Viability Assay in HepG2 cells - 0 hour (AID 1224889); note: nearly all actives have a fitted effect of over 50% in size
In short: as §4

[15] = qHTS RealTime-Glo MT Cell Viability Assay in HepG2 cells - 32 hour (AID 1224877); note: nearly all actives have a fitted effect of over 55% in size
In short: as §4

[16] = qHTS RealTime-Glo MT Cell Viability Assay in HEK293 cells - 8 hour (AID 1224887); note: nearly all actives have a fitted effect of over 50% in size; note: potency is the fitted concentration of half-maximal effect
In short: as §3

[17] = target: Androgen receptor (Homo sapiens) (UniProt P10275); test: qHTS assay to identify small molecule antagonists of the androgen receptor (AR) signaling pathway using the MDA cell line in the presence of 0.5 nM R1881 (AID 1259243); note: nearly all actives have a fitted effect of over 50% in size; note: potency is the fitted concentration of half-maximal effect
Chain of Androgen receptor (Homo sapiens) (P10275 whole entry, looked up): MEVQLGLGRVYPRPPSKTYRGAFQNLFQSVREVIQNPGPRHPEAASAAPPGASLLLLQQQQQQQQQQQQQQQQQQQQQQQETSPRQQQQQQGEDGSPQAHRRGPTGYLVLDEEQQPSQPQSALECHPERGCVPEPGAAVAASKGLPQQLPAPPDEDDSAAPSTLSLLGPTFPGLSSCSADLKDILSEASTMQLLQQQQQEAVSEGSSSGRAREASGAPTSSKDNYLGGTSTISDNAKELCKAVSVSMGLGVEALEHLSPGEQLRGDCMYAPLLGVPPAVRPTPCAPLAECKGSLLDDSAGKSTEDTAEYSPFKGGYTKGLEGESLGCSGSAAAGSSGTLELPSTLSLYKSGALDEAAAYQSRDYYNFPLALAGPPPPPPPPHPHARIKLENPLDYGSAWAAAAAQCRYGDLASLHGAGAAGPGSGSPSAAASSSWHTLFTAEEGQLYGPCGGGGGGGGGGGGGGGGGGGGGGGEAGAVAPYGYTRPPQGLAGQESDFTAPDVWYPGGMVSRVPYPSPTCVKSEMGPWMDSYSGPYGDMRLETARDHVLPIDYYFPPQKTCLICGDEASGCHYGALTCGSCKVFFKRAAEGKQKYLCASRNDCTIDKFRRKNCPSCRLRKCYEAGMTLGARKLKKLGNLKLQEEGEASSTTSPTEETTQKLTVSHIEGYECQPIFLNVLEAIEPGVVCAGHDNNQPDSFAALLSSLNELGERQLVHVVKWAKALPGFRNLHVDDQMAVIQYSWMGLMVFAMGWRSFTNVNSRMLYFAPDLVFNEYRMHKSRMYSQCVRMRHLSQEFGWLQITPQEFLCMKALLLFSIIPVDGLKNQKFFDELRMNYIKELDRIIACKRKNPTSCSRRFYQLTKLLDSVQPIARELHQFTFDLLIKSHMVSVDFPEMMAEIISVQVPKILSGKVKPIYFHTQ
In short: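 We exposed MDA-kb2 cells to compounds under 0.5 nM R1881 stimulation for 16 hr at 37C and quantified MMTV-driven luciferase by luminescence.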

[18] = target: Estrogen receptor (Homo sapiens) (UniProt P03372); test: qHTS assay to identify small molecule antagonists of the estrogen receptor alpha (ER-alpha) signaling pathway using the BG1 cell line in the presence of 0.1 nM 17-beta-estradiol (AID 1259244); note: nearly all actives have a fitted effect of over 50% in size; note: potency is the fitted concentration of half-maximal effect
Chain of Estrogen receptor (Homo sapiens) (P03372 whole entry, looked up): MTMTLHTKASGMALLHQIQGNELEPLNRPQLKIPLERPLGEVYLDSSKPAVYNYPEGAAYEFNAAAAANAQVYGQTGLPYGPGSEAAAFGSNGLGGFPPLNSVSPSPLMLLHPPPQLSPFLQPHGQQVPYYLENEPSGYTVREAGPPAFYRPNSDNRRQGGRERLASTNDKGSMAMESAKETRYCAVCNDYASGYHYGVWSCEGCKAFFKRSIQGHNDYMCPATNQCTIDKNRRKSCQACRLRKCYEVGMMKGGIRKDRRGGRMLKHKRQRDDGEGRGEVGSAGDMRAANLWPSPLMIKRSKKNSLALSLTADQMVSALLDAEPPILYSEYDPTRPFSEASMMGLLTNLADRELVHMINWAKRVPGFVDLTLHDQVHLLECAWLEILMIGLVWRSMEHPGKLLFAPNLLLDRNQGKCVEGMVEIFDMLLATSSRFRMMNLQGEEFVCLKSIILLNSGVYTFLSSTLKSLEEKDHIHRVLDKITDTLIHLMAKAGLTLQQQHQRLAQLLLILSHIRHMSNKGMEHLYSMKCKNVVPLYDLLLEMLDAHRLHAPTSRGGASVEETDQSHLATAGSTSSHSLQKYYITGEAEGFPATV
In short: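 VM7Luc4E2; 4xERE-luciferase; 0.1 nM E2 final; 22 h co-incubation, 37C; ONE-Glo luminescence after 30 min at room temperature.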

[19] = A CellTox Green Cytotoxicity Assay to monitor cytotoxicity in HepG2 cells - 16 hour (AID 1224876); note: nearly all actives have a fitted effect of over 45% in size
In short: as §2

[20] = qHTS assay to identify small molecule antagonists of the estrogen receptor alpha (ER-alpha) signaling pathway using the BG1 cell line in the presence of 0.1 nM 17-beta-estradiol - cell viability counter screen (AID 1259241); note: nearly all actives have a fitted effect of over 40% in size
In short: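 Live-cell protease activity (CellTiter-Fluor fluorescence, 30 min) was read in the same wells after VM7Luc4E2 cells had been exposed to compounds with 0.1 nM 17beta-estradiol for 22 hr at 37C.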

Measured: Potency

CCSCC
not listed: [13] | [14] | [15] | [16] | [17] | [18] | [19] | [20]
inactive: all other assays above

O=[N+]([O-])c1ccc(O)c2ncccc12
active: [3] 4.25 µM | [12] 9.44 µM
inactive: [1] | [2] | [5] | [8] | [9] | [13] | [14]

CCCC(=O)c1cc(O)c(O)cc1O
inactive: [1] | [15] | [4] | [5] | [8] | [9] | [16] | [13] | [11] | [17] | [18]

CCCCCCCCSCc1cc(C)c(O)c(CSCCCCCCCC)c1
active: [16] 9.77 µM
not listed: [1] | [4] | [10] | [13]
inactive: all other assays above

CCOC(=O)OC(=O)OCC
not listed: [4] | [15] | [19]
inactive: all other assays above

COC(=O)c1ccc([N+](=O)[O-])cc1
not listed: [1] | [4] | [14] | [16] | [18]
inactive: all other assays above

O=C(NCc1ncc(C(F)(F)F)cc1Cl)c1c(Cl)cccc1Cl
active: [3] 17.4 µM | [7] 21.9 µM | [10] 21.9 µM | [17] 54.5 µM
not listed: [1] | [12] | [16] | [18] | [20]
inactive: all other assays above

Cc1cccc(C)c1C
not listed: [1] | [13] | [16] | [17] | [18]
inactive: all other assays above

CC/C(=C(/c1ccc(O)cc1)c1ccc(OCCN(C)C)cc1)c1ccccc1
inactive: [6] | [14] | [20]
active: [1] 25.7 µM | [2] 18.2 µM | [5] 22.9 µM | [7] 14.4 µM | [8] 28.8 µM | [9] 28.8 µM | [10] 10.2 µM | [16] 14.4 µM | [13] 28.8 µM | [11] 32.3 µM | [12] 40.3 µM | [17] 32 µM

O=C1OC(=O)c2cc(-c3ccc4c(c3)C(=O)OC4=O)ccc21
not listed: [1] | [3] | [12] | [13] | [17] | [20]
inactive: all other assays above

CC/C=C\C/C=C\C/C=C\CCCCCCCC(=O)OC
not listed: [1] | [12] | [14] | [16] | [17]
inactive: all other assays above

Cc1ccc(C2OC[C@@H]3OC(c4ccc(C)cc4)O[C@H]([C@H](O)CO)[C@@H]3O2)cc1 (stereo partly drawn)
not listed: [1] | [4] | [5] | [10] | [13] | [16]
inactive: all other assays above

O=S(=O)(c1ccc(OCc2ccccc2)cc1)c1ccccc1O
inactive: [1] | [4] | [5] | [6] | [8] | [9] | [14] | [11] | [20] | [12]
active: [18] 27.3 µM

CCN(CC)c1ccc(C=O)c(O)c1
not listed: [1] | [17] | [20]
inactive: all other assays above

O=C1OC(O)C(C(Cl)Cl)=C1Cl (stereo not drawn)
active: [7] 45 µM
not listed: [2] | [3] | [9] | [10] | [15] | [17] | [19] | [20]
inactive: all other assays above
